Screens (PubChem)
Yp Topo-I inh: Yersinia pestis topoisomerase I inhibitors, primary screen, biochemical, cleavage product accumulation, plate reader, single point; DNA topoisomerase I (Yersinia pestis CO92); Y. pestis Topo-I cleavage product accumulation; activity, % at 10 µM; 360,000 compounds, 0.064% hits; AID 504884, 2011; in the data active means activity above about 50%, passing the limit was not always enough
Vc quorum ag-1: inducers of Vibrio cholerae quorum light production without autoinducers, primary screen, BH1578 luxS cqsA deficient, single point; AID 588436, 2011; activation, % at 18.7 µM; 350,000 compounds, 0.16% hits; V. cholerae BH1578 lux reporter, luminescence, 6 h; in the data active means activation mostly above about 9.7%, no sharp cut-off
Mtb hypoxia inh: PubChem AID 1159583. M. tuberculosis hypoxia-regulated fluorescent reporter, fluorescence. fluorescence inhibition, % (no concentration beside the values). 300,000 compounds, 0.1% hits; in the data active means fluorescence inhibition mostly above about 23%, no sharp cut-off; inactive means mostly below about 17%
Vc quorum ag-2: V. cholerae lux activation without autoinducers – BH1578 luxS cqsA deficient, cherry-pick, plate reader, dose response. shares compounds with Vc quorum ag-1. V. cholerae BH1578 lux reporter, luminescence, 6 h. activation, % at 50 µM. 620 tested, under 10 active; call rule not given here
Numbers without * were called inactive. The list is not random: actives were taken first. Their share in the collection is about 0.29%.

What do the screens show for `COc1ccc(S(=O)(=O)N2CCOCC2)cc1NC(=O)CSc1nnc(C2CC2)n1C1CC1`?
Yp Topo-I inh: 5; Vc quorum ag-1: 41*; Mtb hypoxia inh: -4; Vc quorum ag-2: 1

Results for COCc1nnc(NC(=O)c2ccccc2Oc2ccccc2)s1 ?
Yp Topo-I inh: -14; Vc quorum ag-1: inactive; Mtb hypoxia inh: 2

How did COC(=O)c1ccccc1NC(=O)Cn1cc2c(n1)CCC(C)C2 (configuration not stated) do in these assays?
Yp Topo-I inh: 24; Vc quorum ag-1: 30*; Vc quorum ag-2: 28

Results for CCN(CCNC(=O)C1CCN(S(=O)(=O)CC)CC1)c1ccccc1 ?
Yp Topo-I inh: -7; Vc quorum ag-1: -2; Mtb hypoxia inh: 14

What do the screens show for `Cc1ccc(S(=O)(=O)N2CCN(C(=O)c3cc4c(s3)CCCC4)CC2)c(C)c1`?
Yp Topo-I inh: 34; Vc quorum ag-1: inactive; Mtb hypoxia inh: 8

How did COC(=O)c1nnn(-c2nonc2N)c1CSc1nc2ccccc2o1 do in these assays?
Yp Topo-I inh: 1; Vc quorum ag-1: -2; Mtb hypoxia inh: 1

How did CCCS(=O)(=O)N1CCCC(C(=O)NCc2cccnc2)C1 (configuration not stated) do in these assays?
Yp Topo-I inh: 8; Mtb hypoxia inh: 11

How did O=[N+]([O-])c1cc(CN2CCCC2)ccc1Sc1ccc(Cl)cc1 do in these assays?
Yp Topo-I inh: 2; Vc quorum ag-1: 0

What do the screens show for `Cc1noc(C)c1COc1ccc(C(=O)NNC(=O)c2ccccc2O)cc1`?
Yp Topo-I inh: -7; Vc quorum ag-1: -2; Mtb hypoxia inh: -2

What do the screens show for `O=c1cc(CSc2ccccn2)c2ccccc2[nH]1`?
Yp Topo-I inh: 3; Vc quorum ag-1: 27*; Vc quorum ag-2: 1

Results for COC(=O)c1sc2nc(-c3ccco3)ccc2c1N ?
Yp Topo-I inh: -14; Vc quorum ag-1: 0; Mtb hypoxia inh: 12

What do the screens show for `Cc1ccc(S(=O)(=O)N2CCOCC2)cc1NC(=O)CSc1nnc(C2CC2)n1C1CC1`?
Yp Topo-I inh: -3; Vc quorum ag-1: inactive; Mtb hypoxia inh: 10

What do the screens show for `Cc1ccccc1OCC(=O)OCC(=O)N1CCc2ccccc21`?
Yp Topo-I inh: 7; Vc quorum ag-1: 5; Mtb hypoxia inh: -6

How did COc1ccc(C(=O)NCc2cccc(Cl)c2)cc1S(=O)(=O)N1CCOCC1 do in these assays?
Yp Topo-I inh: 8; Vc quorum ag-1: -3; Mtb hypoxia inh: 9

How did COc1cc(C=NNC(=O)c2ccc(CSc3nc4ccccc4[nH]3)cc2)ccc1O do in these assays?
Mtb hypoxia inh: 0

How did Cc1cccc(C=NNC(=O)C2CCCNC2=O)c1 (configuration not stated) do in these assays?
Mtb hypoxia inh: 7

How did Cc1ccc(Nc2ccc3nonc3c2[N+](=O)[O-])cc1 do in these assays?
Yp Topo-I inh: -3; Vc quorum ag-1: 0; Mtb hypoxia inh: -16

What do the screens show for `Cc1cc2oc(=O)cc(CN3CCC(C)CC3)c2cc1Cl`?
Yp Topo-I inh: 2; Vc quorum ag-1: 26*; Mtb hypoxia inh: 13; Vc quorum ag-2: 4

How did CCCCn1c(=O)[nH]c(=O)c2c1nc(CN(C)Cc1cccc(OC)c1OC)n2CCC do in these assays?
Yp Topo-I inh: 17; Vc quorum ag-1: inactive; Mtb hypoxia inh: -8

How did O=C(CC1CCCCC1)NCC1CCCO1 (configuration not stated) do in these assays?
Yp Topo-I inh: 6; Vc quorum ag-1: 17*

What do the screens show for `Cc1ccc(Oc2ccc(S(=O)(=O)N3CCOCC3)cc2C(N)=O)c(-n2nc3ccccc3n2)c1`?
Yp Topo-I inh: 31; Vc quorum ag-1: 25*; Vc quorum ag-2: 1

What do the screens show for `Cc1occc1-c1nnc(SCC(=O)NCc2cccs2)n1-c1ccc(F)cc1`?
Yp Topo-I inh: 12; Vc quorum ag-1: 14; Vc quorum ag-2: 0

Results for Cc1cccc(NC(=O)c2nc[nH]c2C(=O)NC(Cc2ccccc2)C(=O)OC(C)(C)C)c1 (configuration not stated) ?
Mtb hypoxia inh: 13

Results for COc1ccc(NC(=O)CN(C)C(=O)CCCSc2nc3ccccc3[nH]2)cc1 ?
Yp Topo-I inh: -1; Vc quorum ag-1: inactive; Mtb hypoxia inh: -4

Results for CCSc1nnc(NC(=O)c2ccc3ccccc3n2)s1 ?
Yp Topo-I inh: 2; Vc quorum ag-1: 25; Mtb hypoxia inh: 2; Vc quorum ag-2: 0

Results for CCOc1ccc(CNC(=O)Cn2c(=O)c3cccn3c3ccccc32)cc1 ?
Yp Topo-I inh: -3; Vc quorum ag-1: 25*; Mtb hypoxia inh: 15; Vc quorum ag-2: 0

Results for COc1ccc(-n2c(-c3ccc(F)cc3)cnc2SCC(=O)NCc2ccco2)cc1 ?
Yp Topo-I inh: 51*; Vc quorum ag-1: inactive; Mtb hypoxia inh: 3

Results for CC(C)C(NC(=O)c1ccc(C(C)(C)C)cc1)C(=O)NCc1ccccn1 (configuration not stated) ?
Yp Topo-I inh: 11; Vc quorum ag-1: inactive; Mtb hypoxia inh: -7

Results for Cc1nc(Nc2ccncc2)c2oc3ccccc3c2n1 ?
Yp Topo-I inh: -2; Vc quorum ag-1: -1; Mtb hypoxia inh: 0

What do the screens show for `CC1=C(C(=O)Nc2ccccc2)C(c2ccc(C)cc2)N=C(Nc2nc3ccccc3o2)N1` (configuration not stated)?
Yp Topo-I inh: 15; Vc quorum ag-1: -3; Mtb hypoxia inh: 37*

Results for COc1ccc(C=Cc2c(-c3ccc(OC)cc3)oc3ccccc23)cc1 ?
Mtb hypoxia inh: -6

Results for Cc1ccccc1NC(=O)c1cc2ccccc2o1 ?
Yp Topo-I inh: -9; Vc quorum ag-1: inactive; Mtb hypoxia inh: -5

How did Cc1cccc(OCC(=O)N(C)CCc2ccccn2)c1 do in these assays?
Yp Topo-I inh: 0; Vc quorum ag-1: 25*; Vc quorum ag-2: 0

How did COc1cc2c(c(OC)c1OC)C(c1ccc(C)cc1)CC(=O)O2 (configuration not stated) do in these assays?
Yp Topo-I inh: -1; Vc quorum ag-1: 18; Mtb hypoxia inh: -10; Vc quorum ag-2: 1

What do the screens show for `O=S(=O)(Nc1cccc(S(=O)(=O)N2CCCCC2)c1)c1ccccc1F`?
Yp Topo-I inh: -1; Vc quorum ag-1: 26*; Mtb hypoxia inh: 4; Vc quorum ag-2: 0

How did CC(C)CC(CSc1ccc(Br)cc1)N1CCN(CC(C)C)CCC1=O (configuration not stated) do in these assays?
Mtb hypoxia inh: 3

Results for O=C(NCc1ccncc1)c1cccc(S(=O)(=O)N2CCc3ccccc32)c1 ?
Yp Topo-I inh: 19; Vc quorum ag-1: -2; Mtb hypoxia inh: 28*

What do the screens show for `CN(Cc1nc2ccccc2n1C)S(C)(=O)=O`?
Yp Topo-I inh: 7; Vc quorum ag-1: 0; Mtb hypoxia inh: 5

Results for CCCCCCCCOC(=O)C(NC(=O)CCC(=O)Nc1ccc(S(N)(=O)=O)cc1)C(O)c1ccccc1 (configuration not stated) ?
Yp Topo-I inh: 11; Vc quorum ag-1: 17*; Mtb hypoxia inh: 9; Vc quorum ag-2: 0

What do the screens show for `C=CCc1cc(OC)ccc1OCCN1CC(C)OC(C)C1` (configuration not stated)?
Yp Topo-I inh: -3; Vc quorum ag-1: 1; Mtb hypoxia inh: 0

How did O=C1NC(Cc2ccccc2)c2nc3ccc(Cl)cc3c(=O)n2-c2cc3ccccc3cc21 (configuration not stated) do in these assays?
Yp Topo-I inh: 41; Vc quorum ag-1: -1

What do the screens show for `O=C(Cn1nnc(-c2ccccc2)n1)NNC(=O)c1ccccc1`?
Yp Topo-I inh: 2; Vc quorum ag-1: 1; Mtb hypoxia inh: 17
